According to PubChem BioAssay (NCI):
About 83,000 compounds went through this panel and 20% of them were active in at least one assay; those are over-represented in the sample as a whole.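 The endpoint reported here, percent growth, reads 100 for growth as untreated, 0 for no net growth and -100 for all cells dead.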 Unmarked numbers belong to inactive results. The source made the active and inactive calls. How the source made its calls: active means growth percent below 10; inactive means the rest.

system: SK-MEL-5 melanoma; assay: NCI-60 one-dose screen, 48 h (100 = growth as untreated, 0 = no growth, -100 = all killed); settings: 10 µM unless noted

SMILES | growth
COc1ccc(C2=Nc3c/c(=C\c4c(O)[nH]c5cc(Cl)ccc45)ccc3=N2)cc1 | 60.7%
O=C1/C(=C/c2ccc(C(F)(F)F)cc2)COc2ccc(O)c(O)c21 | 68.5%
O=C(O)c1cccc(N/C=C/C(=O)c2cc3cc(Br)ccc3oc2=O)c1 | 97.7%
COc1cc(-c2nc(SCCC(C)C)nc(N3CCOCC3)c2C#N)cc(OC)c1OC | 102%
C/C(C=O)=C\c1ccc2c(c1)OCO2 | 105%
COc1cc(C(=O)c2c(-c3ccccc3)oc3c(OC)cccc23)cc(OC)c1O | 19.7%
Cc1c2cnccc2c(C)c2c1c1cc(C3OCCCO3)ccc1n2C | -95.8% (active)
Cc1cc2oc(=O)cc(CP(=O)(O)O)c2cc1O | 99.2%
Cc1cc2nc3c4ccccc4n(CCN(C)C)c3nc2cc1C | 6.22% (active)
C[Se]C(=O)CC1=C2C=C(F)C=CC2/C(=C\c2ccc(S(C)=O)cc2)C1C (stereo not drawn) | -87.7% (active)
CCCCCCNc1nc(NCCCCCC)c2[nH]c(NCCCCCC)nc2n1 | 78.1%
CCN(CC)CCN(CCN(CC)CC)c1ccccc1 | 97.7%
O=C(CSc1nc2ccc([N+](=O)[O-])cc2[nH]1)Nc1ccc(Br)cc1 | 26.3%
COc1ccc(/C(C)=C(\c2ccc(Cl)cc2)c2ccc(OCCN3CCCC3)cc2)cc1 | -63.2% (active)
COc1cc2c(c(OC)c1OC)C(=O)N[C@@H]1[C@@H](O)[C@@H](O)[C@H](O)C[C@@H]21 | 104%
CC(C)CCSc1nc(Nc2ccccc2)c(C#N)c(-c2ccccc2)n1 | 95.2%
O=C(/C=C/c1ccccc1)Nc1ncc(Cc2ccccc2)s1 | 30.6%
C#CCn1cnc2c(Nc3cccc(NC(=O)CCl)c3)ncnc21 | 31.4%
C/C(=N\Nc1nc(C)cs1)c1cc2ccccc2o1 | 92%
CC(=O)N(Cc1ccccc1)c1nc2ccc(O)c(CN(C)C)c2s1 | 99%
Nc1c(C(=O)Nc2ccccn2)sc2nc3c(cc12)C(O)CCC3 (stereo not drawn) | 20.3%
N#C/C(=C\c1ccc(Br)cc1)c1cc2ccccc2[nH]1 | 97.4%
COc1ccc(-c2ccc(-c3ccc(C(=N)N)cn3)s2)cc1 | 85%
C=CCn1c(SCC(=O)Nc2ccc(C(=O)/C=C/c3ccc(OC)cc3)cc2)nnc1-c1ccccc1 | 92.2%
Fc1ccc(COc2ccc(Nc3ncnc4sc5c(c34)CCCC5)cc2)cc1 | 95.5%

system: UACC-62 melanoma; assay: as above; settings: 10 µM unless noted

SMILES | growth
CC(C)c1ccc(NC(=O)Nc2ccc(NC(=O)c3ccccc3N)cc2)cc1 | 3% (active)
O=C(/C=C/c1cccc(Cl)c1)c1cccc(OCCCCOc2cccc(C(=O)/C=C/c3cccc(Cl)c3)c2)c1 | 72.8%
COC(=O)/C(CCC=C(C)C)=C1\[C@@H](OC(C)=O)C[C@@]2(C)[C@H]1CC(=O)[C@H]1[C@@]3(C)CCC(N4CCCC4)[C@@H](C)[C@@H]3CC[C@@]12C (stereo partly drawn) | 97.6%
C/C(=C(\c1ccc(OCCN2CCCCCC2)cc1)c1ccc(OC(=O)Cc2ccccc2)cc1)c1ccc(Cl)cc1 | -5.48% (active)
O=C(Cn1nnc2ccccc21)N/N=C/c1ccccc1F | 88.5%
CCN(CC)CCOc1nc2c3ccc(Cl)cc3nn2c2ccccc12 | 9.05% (active)
COc1ccc(NC(=O)c2ccc(C(=O)Nc3ccc(OC)cc3OC)cc2)c(OC)c1 | 73.8%
NC(=O)OCCn1cc(-c2nc(-c3c[nH]c4ncccc34)cs2)c2ccccc21 | 32.9%
CCOC(=O)c1c(-c2ccc(Cl)cc2)c(C#N)c2c(C#N)c(N)nn2c1N | 46.4%
CCOC(=O)c1c(C)nc2ccccc2c1/C=C/c1ccc(OC)cc1 | 45.7%
O=C(/C=C/C12c3ccccc3C(c3ccccc31)C1C(=O)NC(=O)C12)c1ccccn1 (stereo not drawn) | -48.4% (active)
Cn1c(/C=C/[N+](=O)[O-])cc2ccccc21 | 42.2%
COc1ccc(C2=Nc3c/c(=C\c4c(O)[nH]c5cc(Cl)ccc45)ccc3=N2)cc1 | 67.5%
O=C1/C(=C/c2ccc(C(F)(F)F)cc2)COc2ccc(O)c(O)c21 | 12.2%
O=C(O)c1cccc(N/C=C/C(=O)c2cc3cc(Br)ccc3oc2=O)c1 | 94.2%
COc1cc(-c2nc(SCCC(C)C)nc(N3CCOCC3)c2C#N)cc(OC)c1OC | 91.4%
C/C(C=O)=C\c1ccc2c(c1)OCO2 | 105%
COc1cc(C(=O)c2c(-c3ccccc3)oc3c(OC)cccc23)cc(OC)c1O | 39.3%
Cc1c2cnccc2c(C)c2c1c1cc(C3OCCCO3)ccc1n2C | -43.6% (active)

SMILES | growth
Cc1cc2oc(=O)cc(CP(=O)(O)O)c2cc1O | 90.7%
Cc1cc2nc3c4ccccc4n(CCN(C)C)c3nc2cc1C | 36.2%
COc1cc2c(cc1O)[C@@]1(C)[C@H](c3ccccc3Br)OC(=O)N1CC2 | 72.1%
C[Se]C(=O)CC1=C2C=C(F)C=CC2/C(=C\c2ccc(S(C)=O)cc2)C1C (stereo not drawn) | 30.9%
CCCCCCNc1nc(NCCCCCC)c2[nH]c(NCCCCCC)nc2n1 | 81.2%
CCN(CC)CCN(CCN(CC)CC)c1ccccc1 | 89.4%
O=C(CSc1nc2ccc([N+](=O)[O-])cc2[nH]1)Nc1ccc(Br)cc1 | 20.8%
COc1ccc(/C(C)=C(\c2ccc(Cl)cc2)c2ccc(OCCN3CCCC3)cc2)cc1 | -0.373% (active)
COc1cc2c(c(OC)c1OC)C(=O)N[C@@H]1[C@@H](O)[C@@H](O)[C@H](O)C[C@@H]21 | 94.1%
O=C1NC(=O)c2c1c1c3ccccc3[nH]c1c1oc3cc(Br)ccc3c21 | 48.5%
CC(C)CCSc1nc(Nc2ccccc2)c(C#N)c(-c2ccccc2)n1 | 89.9%
O=C(/C=C/c1ccccc1)Nc1ncc(Cc2ccccc2)s1 | 3.28% (active)
C#CCn1cnc2c(Nc3cccc(NC(=O)CCl)c3)ncnc21 | 19.7%
CC(=O)N(Cc1ccccc1)c1nc2ccc(O)c(CN(C)C)c2s1 | 93.7%
Nc1c(C(=O)Nc2ccccn2)sc2nc3c(cc12)C(O)CCC3 (stereo not drawn) | 18.7%
N#C/C(=C\c1ccc(Br)cc1)c1cc2ccccc2[nH]1 | 87.8%
COc1ccc(-c2ccc(-c3ccc(C(=N)N)cn3)s2)cc1 | 101%
C=CCn1c(SCC(=O)Nc2ccc(C(=O)/C=C/c3ccc(OC)cc3)cc2)nnc1-c1ccccc1 | 74.5%
Fc1ccc(COc2ccc(Nc3ncnc4sc5c(c34)CCCC5)cc2)cc1 | 72.1%
